# Data reported in ChEMBL document CHEMBL3988442, “University of Dundee, Small-Polar-MMV Screening Library” (2021).
# Hit rate of the full screen: of about 69,000 compounds, about 1,000 (1.4%) showed an effect of 50% or more. The entries come from a sample that favours strong results as a whole.
# System: Leishmania donovani
# Experiment: Leishmania intramacrophage assay
# Assay type: functional, organism-based
# Parameters: scale not given: in the data most compounds retested in dose-response had high values
structure (smiles),measurement,setting,value
CC(=O)c1cn(CCC(=O)NCCC(=O)O)c2ccccc12,Percent Effect,"30 µM, 30.03 µM",18%
CN(C)c1cccc(C(=O)N2CCn3c(nnc3-c3ccccc3)C2)c1,Percent Effect,"30.3 µM, […]",3.878%
O=C1Nc2ccccc2CN(C/C=C/c2ccccc2)C12CCNC2 (stereo unspecified),Percent Effect,"30.3 µM, […]",95.58%
CCCN1Cc2ccccc2NC(=O)C12CCNC2 (stereo unspecified),Percent Effect,"30.3 µM, […]",13.56%
O=C1Nc2ccccc2CNC12CCN(CC1CCCC1)CC2,Percent Effect,"30.3 µM, […]",-1.284%
O=C1Nc2ccccc2CN(CC2CC2)C12CCNC2 (stereo unspecified),Percent Effect,"30.3 µM, […]",19.67%
O=C1Nc2ccccc2CN(CC2CCCC2)C12CCNC2 (stereo unspecified),Percent Effect,"30.3 µM, […]",67.89%
O=C1Nc2ccccc2CC12CCCN2Cc1ccc(F)cc1 (stereo unspecified),Percent Effect,"30.3 µM, […]",-31.7%
CC(C)NC(=O)Nc1ccc(-c2nc(C(C)C)no2)cc1,Percent Effect,"30.3 µM, […]",-3.03%
Cc1nc2[nH]cc(C(=O)N3CCCCC3c3ccc(F)cc3)c(=O)n2n1 (stereo unspecified),Percent Effect,"30.3 µM, […]",-11.65%
Cc1cc(=O)c(C(=O)N2CCCCC2c2ccc(F)cc2)c[nH]1 (stereo unspecified),Percent Effect,"30.3 µM, […]",7.21%
Cc1cc2[nH]cc(C(=O)N3CCCCC3c3ccc(F)cc3)c(=O)n2n1 (stereo unspecified),Percent Effect,"30.3 µM, […]",54.57%
COc1c(CNCCNC(=O)c2ccco2)c(C)nn1C,Percent Effect,"30 µM, 30.03 µM",1.036%
CCn1nc(C)c2ccn(CC(=O)NCCCOC)c(=O)c21,Percent Effect,"30.3 µM, […]",6.815%
Cc1cc(C(=O)N2CCCC(c3nccn3Cc3cscn3)C2)on1 (stereo unspecified),Percent Effect,"30.3 µM, […]",7.716%
Cc1nc2ccccn2c1CN1C[C@@H](CN(C)CCO)[C@@H](CO)C1,Percent Effect,"30.3 µM, […]",17.46%
COc1ccccc1OC1CN(C(=O)Cc2c(C)nc3ccccn23)C1,Percent Effect,"30.3 µM, […]",42.17%
Cc1nc2ccccn2c1CN1C[C@@H](CN2CCOCC2)[C@@H](CO)C1,Percent Effect,"30.3 µM, […]",60.75%
Cc1ccccc1OC1CN(Cc2c(C)nc3ccccn23)C1,Percent Effect,"30.3 µM, […]",56.4%
Cc1nc2ccccn2c1CN1C[C@@H](CN(C)C)[C@@H](CO)C1,Percent Effect,"30.3 µM, […]",28.56%
Cc1nc(CN2C[C@@H](CN3CCOCC3)[C@@H](CO)C2)c2ccccn12,Percent Effect,"30.3 µM, […]",-8.953%
CC(C)CCc1nc(CNCC2CN(C)CCO2)cs1 (stereo unspecified),Percent Effect,30 µM,42.41%
CCN1C(=O)C2(CCOCC2)c2cc(NC(=O)c3cc(C)n[nH]3)ccc21,Percent Effect,"30.3 µM, […]",7.521%
Cc1nonc1CC(=O)N1CCC2(CCCN(C3CCOCC3)C2=O)C1 (stereo unspecified),Percent Effect,"30.3 µM, […]",40.04%
O=C(c1c[nH]nn1)N1CCCC1C1CCCCC1 (stereo unspecified),Percent Effect,"30.3 µM, […]",34.69%
Cc1cc(C)n(C2CCN(S(=O)(=O)N3CCOCC3)CC2)n1,Percent Effect,"30.3 µM, […]",-18.5%
CN(C)C(CNC(=O)c1ccc(-n2cnnn2)cc1)c1ccccc1Cl (stereo unspecified),Percent Effect,"30.3 µM, […]",52.55%
O=C(NCC(O)c1ccccc1Cl)c1cccc(-n2cnnn2)c1 (stereo unspecified),Percent Effect,"30 µM, 30.03 µM",18.08%
CN(C)C(CNC(=O)c1cccc(-n2cnnn2)c1)c1ccccc1Cl (stereo unspecified),Percent Effect,"30 µM, 30.03 µM",-12.85%
Cc1ncc(CNCC(C)O)c2cc(C(=O)c3ccc(Br)cc3)oc12.Cl (stereo unspecified),Percent Effect,"30.3 µM, […]",46.85%
Cc1ncc(CNCCO)c2cc(C(=O)c3ccc(Br)cc3)oc12.Cl,Percent Effect,"30.3 µM, […]",52.55%
Cc1ncc(CNC(C)(C)CO)c2cc(C(=O)c3ccc(Br)cc3)oc12,Percent Effect,"30.3 µM, […]",44.76%
CCn1nc(C)c2ncnc(NCCn3cccn3)c21,Percent Effect,"30.3 µM, […]",-8.829%
N#Cc1ccc(N2CCC3(CC2)COCCN3Cc2cccnc2)cc1.O=C(O)C(F)(F)F,Percent Effect,"30.3 µM, […]",-0.3912%
CC1(C)CC(N2Cc3nc(N)ncc3C2=O)CC(C)(C)N1,Percent Effect,"30 µM, 30.03 µM",0.1811%
CNc1ncc2c(n1)CN(C1CC(C)(C)NC(C)(C)C1)C2=O,Percent Effect,"30.3 µM, […]",57.04%
CNc1ncc2c(n1)CN(C1CCCC1)C2=O,Percent Effect,"30.3 µM, […]",-21.11%
CCc1nsc(NC2CC(=O)N(C3CC3)C2)n1 (stereo unspecified),Percent Effect,"30.3 µM, […]",25.34%
Cc1ccc(-c2[nH]c3ccccc3c2C(=O)O)c(C)c1,Percent Effect,"30.3 µM, […]",12.49%
COCCN1CCC(CNC(=O)Nc2ccc(F)c(Cl)c2)C1 (stereo unspecified),Percent Effect,"30.3 µM, […]",9.001%
COCCN1CCC(CNC(=O)Nc2ccc(-c3ccccc3)cc2)C1 (stereo unspecified),Percent Effect,"30.3 µM, […]",93.25%
COCCN1CCC(CNC(=O)Nc2ccc(SC(F)(F)F)cc2)C1 (stereo unspecified),Percent Effect,"30.3 µM, […]",43.78%
Cc1cccc(CN2CCC3(CC(C(=O)NCC(C)C)=NO3)C2)c1 (stereo unspecified),Percent Effect,"30.3 µM, […]",14.53%
CN(Cc1ccccc1)c1ccc(C(F)(F)F)cn1,Percent Effect,"30.3 µM, […]",14.63%
CN(Cc1ccc([S+](C)[O-])cc1)c1ccc(Br)cn1 (stereo unspecified),Percent Effect,"30.3 µM, […]",20.24%
CN(Cc1ccc([S+](C)[O-])cc1)c1ccc(C(F)(F)F)cn1 (stereo unspecified),Percent Effect,"30.3 µM, […]",54.49%
Cn1ccnc1CN1CCCN(C(=O)CC(C2CC2)C2CC2)CC1,Percent Effect,30 µM,10.73%
Cc1ncc(CNC(=O)c2nn(C)c3c2CS(=O)(=O)CC3)s1,Percent Effect,"30 µM, 30.03 µM",17.47%
Cn1nc(C(=O)NCc2cccs2)c2c1CCS(=O)(=O)C2,Percent Effect,"30.3 µM, […]",62.35%
Cn1nc(C(=O)NCc2ccccn2)c2c1CCS(=O)(=O)C2,Percent Effect,"30 µM, 30.03 µM",-1.622%
CN1C(=O)CCCC12CCCN(Cc1cccs1)C2.O=C(O)C(F)(F)F (stereo unspecified),Percent Effect,"30.3 µM, […]",13.27%
OC(COCc1ccccc1F)CN1CCC(Cn2cccn2)CC1 (stereo unspecified),Percent Effect,"30.3 µM, […]",8.392%
Cc1ccc(CN2C[C@@H]3CN(C(=O)c4cccn4C)C[C@@H]3C2)cc1.O=C(O)C(F)(F)F,Percent Effect,"30.3 µM, […]",-2.2%
COc1ccccc1N1CCC(NCc2c(C)noc2C)C1 (stereo unspecified),Percent Effect,"30.3 µM, […]",7.918%
Cc1noc(C)c1CNc1c(N2CCCC2)cccc1N1CCCC1,Percent Effect,"30.3 µM, […]",97.2%
Cc1noc(CNc2c(N3CCCC3)cccc2N2CCCC2)n1,Percent Effect,"30.3 µM, […]",45.54%
Cc1cc(CN2CCC(N(C)Cc3noc(C4CC4)n3)C2)on1 (stereo unspecified),Percent Effect,30 µM,11.66%
O=C(c1ccncc1)N1CCCn2c(CN3CCCCC3)nnc2C1,Percent Effect,"30 µM, 30.03 µM",-1.304%
CN1CC(c2cc(O)nc(NCc3ccccc3Cl)n2)CC1=O (stereo unspecified),Percent Effect,"30.3 µM, […]",7.659%
Cc1nc(C2(O)CCCNCC2)sc1CCOc1ccccc1F.Cl (stereo unspecified),Percent Effect,"30.3 µM, […]",57.78%
CCN1CCCC(O)(c2nc(C)c(CCOc3ccccc3Cl)s2)CC1 (stereo unspecified),Percent Effect,"30.3 µM, […]",29.58%
Cc1nc(C2(O)CCCNCC2)sc1CCOc1ccccc1Cl.Cl (stereo unspecified),Percent Effect,"30.3 µM, […]",22.61%
Cc1ncc(C(=O)NCCOc2ccccc2F)c(C)n1,Percent Effect,"30.3 µM, […]",48.08%
CCN1CCCC(O)(c2nc(C)c(CCOc3ccccc3F)s2)CC1 (stereo unspecified),Percent Effect,"30.3 µM, […]",7.204%
CC/N=c1/c(NC(=O)C2CC2)c(O)oc2ccccc12,Percent Effect,"30.3 µM, […]",-64.73%
CNC(=O)C(C)(C)CNC(=O)Nc1ccc(C)cn1,Percent Effect,"30.3 µM, […]",-4.041%
CN1CCC(N2CCC(C(=O)N(C)C)CC2)CC1.O=C(O)C(F)(F)F.O=C(O)C(F)(F)F,Percent Effect,"30.3 µM, […]",15.52%
Cc1cc(C(=O)NCc2ccnc(N3CCN(C)CC3)c2)no1,Percent Effect,30 µM,35.55%
COc1ncc(-c2nccn2C(C)CCn2cccn2)cn1 (stereo unspecified),Percent Effect,"30.3 µM, […]",51.46%
COc1cc(-c2nccn2C(C)CCn2cccn2)cc2c1OCO2 (stereo unspecified),Percent Effect,"30.3 µM, […]",30.8%
COCCCn1ccnc1-c1cnc(OC)nc1,Percent Effect,"30 µM, 30.03 µM",27.45%
CCOCCNC(=O)c1cccnc1Sc1cc(OC)ccc1OC,Percent Effect,"30.3 µM, […]",14.43%
CC(NCC1CCN(CCO)CC1)c1ccc(OC(F)(F)F)cc1 (stereo unspecified),Percent Effect,"30.3 µM, […]",36.61%
CC(NCC1CCN(CCO)CC1)c1cccc(Cl)c1 (stereo unspecified),Percent Effect,"30.3 µM, […]",73.65%
CC(NCC1CCN(CCO)CC1)c1ccc(Cl)cc1 (stereo unspecified),Percent Effect,"30.3 µM, […]",77.33%
CN(CC1CCN(CCO)CC1)CC(O)c1ccc(F)c(F)c1 (stereo unspecified),Percent Effect,"30.3 µM, […]",32.26%
CC(NCC1CCN(CCO)CC1)c1cccnc1 (stereo unspecified),Percent Effect,"30.3 µM, […]",10.64%
OCCN1CCN(CC(O)c2ccc(C(F)(F)F)cc2)CC1 (stereo unspecified),Percent Effect,"30.3 µM, […]",28.06%
COc1ccc(CNCC2CCN(CCO)CC2)cc1F,Percent Effect,"30.3 µM, […]",13.13%
COC1CCN(CCNC(=O)NC(C)c2cccc(Cl)c2)CC1 (stereo unspecified),Percent Effect,"30.3 µM, […]",6.711%
CC(NCC1CCN(CCO)CC1)c1ccc(F)c(Cl)c1 (stereo unspecified),Percent Effect,"30.3 µM, […]",55.27%
Cc1ccc(CNC(=O)CNCC2CCN(CCO)CC2)s1,Percent Effect,"30.3 µM, […]",12.94%
CC(NC1CCN(CCS(C)(=O)=O)CC1)c1ccc(Cl)cc1 (stereo unspecified),Percent Effect,"30 µM, 30.03 µM",14.89%
CC(NCC1CCN(CCO)CC1)c1ccc(C(F)(F)F)cc1 (stereo unspecified),Percent Effect,"30.3 µM, […]",77.37%
O=C(O)C(F)(F)F.O=S(=O)(C1CC1)N1CCOCC2(CCN(c3ccccn3)C2)C1 (stereo unspecified),Percent Effect,"30 µM, 30.03 µM",-13.08%
CC(C)N(C)Cc1nnn2c1CN(Cc1cccnc1)CCC2.O=C(O)C(F)(F)F.O=C(O)C(F)(F)F.O=C(O)C(F)(F)F,Percent Effect,"30.3 µM, […]",-19.03%
FC(F)(F)c1cc(C2CCNCC2)nc(-c2ccsc2)n1,Percent Effect,"30.3 µM, […]",3.687%
CN(Cc1ccccc1)S(=O)(=O)N1C[C@H](C2CC2)[C@@H](N)C1,Percent Effect,"30.3 µM, […]",11.31%
Cc1nc(CN(C)C2CCN(CCc3cnn(C)c3)C2)no1 (stereo unspecified),Percent Effect,30 µM,5.885%
Cc1nc(C)n(CC2CCCN(CCc3ccccc3)C2)n1 (stereo unspecified),Percent Effect,30 µM,25.36%
Cc1noc(CN(C)CC2CCN(CCO)CC2)n1,Percent Effect,"30.3 µM, […]",19.09%
COc1ccc(CCN2CCCC(Cn3nc(C)nc3C)C2)cc1 (stereo unspecified),Percent Effect,"30 µM, 30.03 µM",18.76%
Cc1nc(CN(C)C2CCN(CCc3ccc4c(c3)CCO4)C2)no1 (stereo unspecified),Percent Effect,30 µM,14.02%
CCc1nc(CN(C)C2CCN(CCc3ccncc3)C2)no1 (stereo unspecified),Percent Effect,"30.3 µM, […]",23.01%
O=C(CCOc1ccccc1)NS(=O)(=O)Cc1ccccc1,Percent Effect,"30.3 µM, […]",8.588%
CCO[C@H]1CC[C@H]2[C@H]1OCCN2C(=O)CC1=CCCCC1,Percent Effect,"30.3 µM, […]",2.273%
Cn1cnc(S(=O)(=O)N2CCCC2)c1Cl,Percent Effect,"30 µM, 30.03 µM",14.79%
O=C(NCCc1cccc(F)c1)c1nc2c(s1)CCCN2C(=O)C1CC1,Percent Effect,"30.3 µM, […]",44.4%
CCN(Cc1ccoc1)C(C(N)=O)c1cccc(Br)c1 (stereo unspecified),Percent Effect,"30.3 µM, […]",23.25%
CN(c1ncc(S(N)(=O)=O)s1)C1CCc2ccccc21 (stereo unspecified),Percent Effect,"30.3 µM, […]",21.68%
CN(c1ncc(S(N)(=O)=O)s1)C1CCc2ccccc2C1 (stereo unspecified),Percent Effect,"30.3 µM, […]",53.12%
CN(c1ncc(S(N)(=O)=O)s1)C1CCC1,Percent Effect,"30.3 µM, […]",27.02%
O=C(NC1CCC1)C1=NOC2(CCN(Cc3ccccc3)C2)C1 (stereo unspecified),Percent Effect,"30.3 µM, […]",18.41%
CNC(=O)CN1CCOCC2(C1)CN(C(=O)CC(C)C)CCO2.O=C(O)C(F)(F)F (stereo unspecified),Percent Effect,"30.3 µM, […]",52.6%
CNC(=O)CN1CCOCC2(C1)CN(C(=O)C(C)C)CCO2.O=C(O)C(F)(F)F (stereo unspecified),Percent Effect,"30.3 µM, […]",-36.06%
CCCC(=O)N1CCOC2(COCCN(CC(=O)NC)C2)C1.O=C(O)C(F)(F)F (stereo unspecified),Percent Effect,"30.3 µM, […]",-9.456%
